# Measured values reported in PubChem BioAssay AID2797 (The Scripps Research Institute Molecular Screening Center, 2010).
# Values joined by “and” are separate entries in the source; they are usually repeats but may differ in a detail not shown here. Equal values may be shown once. The campaign covered roughly 320,000 compounds. About 820 (0.26%) were called active. This excerpt belongs to a sample that is enriched for actives. A number with no mark means an inactive call.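 Rule for the calls: active = activation above the mean activation of all tested compounds plus 3 SD, per screening run (cut at about 20% in these data); inactive = the rest.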
# Biological target: Vasopressin V1a receptor (Homo sapiens) (UniProt P37288)
# Assay: agonists of human V1a receptor, primary screen, counter-screen for OXTR agonist project, fluorescence, CHO-V1R cells (AID 2797);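 note: signal is peak over basal fluorescence ratio across a 100 second FLIPR read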
# Settings: Fluo-8 calcium fluorescence, agonist mode, at 3 µM, active compounds read high, 0% DMSO, 100% 3 nM vasopressin
# Vasopressin V1a receptor (Homo sapiens), sequence (P37288 whole entry, looked up): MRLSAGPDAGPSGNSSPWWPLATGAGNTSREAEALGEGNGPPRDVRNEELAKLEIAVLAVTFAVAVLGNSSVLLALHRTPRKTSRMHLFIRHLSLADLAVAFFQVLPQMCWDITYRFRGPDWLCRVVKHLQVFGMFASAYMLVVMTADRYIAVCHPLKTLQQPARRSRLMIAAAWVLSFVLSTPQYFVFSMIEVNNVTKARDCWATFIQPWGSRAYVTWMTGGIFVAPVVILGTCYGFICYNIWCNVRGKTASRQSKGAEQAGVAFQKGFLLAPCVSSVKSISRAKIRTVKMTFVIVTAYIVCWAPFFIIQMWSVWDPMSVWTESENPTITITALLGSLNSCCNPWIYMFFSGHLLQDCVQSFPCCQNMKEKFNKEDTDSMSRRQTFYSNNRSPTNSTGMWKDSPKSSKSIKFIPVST
row,Structure (SMILES),activation
1,CCNC(=S)NNC(=O)Cc1ccccc1,-0.19%
2,CCN(CC)c1ccc2cc(C(N)=O)/c(=N\NC(=O)c3ccncc3)oc2c1,27.3% (active)
3,COc1ccc(C(=O)Nc2cc(C)ccc2NC(=O)COc2ccccc2)cc1,0.75%
4,COc1ccc(OCCNC(=O)c2cc(C3CC3)nc3c2cnn3C(C)C)cc1,-0.36%
5,Cc1ccc(O)c(-c2cc(C(=O)NCc3ccccc3)[nH]n2)c1,0.3%
6,COc1ccc(/C(N)=N/OC(=O)CCCc2ccccc2)cc1,-0.46%
7,Cc1ccc(C(=O)Nc2sc(Cc3ccc4c(c3)OCO4)c(C)c2C(N)=O)cc1,-0.01%
8,CN(c1ccccc1)c1ccc(/C=c2\s/c(=C(/C#N)C(=O)C(C)(C)C)n(Cc3ccco3)c2=O)cc1,28% (active)
9,CC(C)c1nc(SCC(=O)Nc2cccc(C(=O)O)c2)c2c3c(sc2n1)CCCC3,6.28%
10,COc1ccc(N2C(=O)c3cccc4cccc(c34)C2=O)nn1,-0.33%
11,CC1(C)S[C@@H]2[C@H](N=CN3CCCCCC3)C(=O)N2[C@H]1C(=O)O,21.6% (active)
12,C=CCOCCN(C)C1=NS(=O)(=O)c2ccccc21,-0.21%
13,O=C1CCCN2N=C(SCC(=O)Nc3ccc(Br)cc3)SC2=N1,8.83%
14,O=C(c1ccc(Br)o1)N(c1ccccn1)C1CCCCC1,-0.71%
15,O=C(NCc1cccnc1)c1cc(S(=O)(=O)N2CCOCC2)c(Cl)cc1Cl,1.17%
16,Cc1cc(NC(=O)CCC(=O)N(CC(=O)NCC2CCCO2)c2ccccc2)no1 (stereo unspecified),-0.14%
17,COCC1CCN(C(=O)CCc2nnc(C3(c4ccc(Cl)cc4)CCC3)o2)C1 (stereo unspecified),-0.39%
18,Cc1noc(C)c1NC(=O)Nc1cccc2c1O[C@H](CN(C)C(=O)Nc1ccccc1)[C@@H](C)CN([C@H](C)CO)C2=O,0.98%
19,S=C(NCC1COc2ccccc2O1)Nc1ccc(Br)cc1 (stereo unspecified),5.7%
20,CCN(CC)c1ccc2oc(=O)c(C)nc2c1,24.3% (active)
21,Cc1ccc(C(=O)NCC(=O)OCc2nnc(-c3ccccc3)o2)cc1,1.89%

row,Structure (SMILES),activation
1,Cc1cc(C)nc(SC(C)C(=O)N/N=C/c2cccs2)n1 (stereo unspecified),0.12%
2,Cc1ccc(C(=O)Oc2ccc(C(=S)N3CCOCC3)cc2)cc1,1.56%
3,O=c1c2cc(Br)ccc2nc(-c2cccc(Cl)c2)n1O,39% (active)
4,Cc1onc(-c2ccccc2)c1C(=O)N=C(N)c1ccc(Cl)cc1,0.22%
5,COc1ccc(C2CC(c3cccs3)Nc3nnnn32)cc1 (stereo unspecified),1.36%
6,Cc1ccccc1N/C(SCc1ccc(Cl)cc1)=C(/C#N)C(N)=O,-0.5%
7,Nc1ccc2nc3c(=O)[nH]c(=S)[nH]c3nc2c1,33.2% (active)
8,CC1(C)S[C@@H]2[C@H](NC(=O)COc3ccccc3)C(=O)N2C1C(=O)OCc1ccccc1 (stereo partly specified),1.45%
9,CCS(=O)(=O)c1ccc(O)c(NC(=O)COc2ccc(Cl)cc2)c1,3.1%
10,CC1(C)SC2C(NC(=O)COc3ccccc3)C(=O)N2C1C(=O)O (stereo unspecified),0.91% and -0.17%
11,CCOC(=O)CC1C(=O)NCCN1c1nc2c(C)cccn2c(=O)c1/C=C1\SC(=S)N(C(C)CC)C1=O (stereo unspecified),34% (active)
12,CCOC(=O)C1=C(NC(=S)NC(=O)c2ccccc2)c2ccccc2CC1(C)C,29.8% (active)
13,CCCc1nc2c(c(=O)c3ccccc3n2C)c(=O)n1C1CCCCCC1,86.8% (active)
14,C=CCOc1cccc(C2C(C(=O)c3ccc(C)o3)=C(O)C(=O)N2CCCn2ccnc2)c1 (stereo unspecified),-0.49%
15,O=C(O)c1ccc2c3c(cccc13)C(=O)N(OS(=O)(=O)c1ccccc1)C2=O,0.24%
16,CCC(C(=O)OCC(=O)Nc1ccc(C(=O)Nc2ccc(OC)cc2)cc1)c1ccccc1 (stereo unspecified),6.96%
17,CCOC(=O)Cn1c(=O)oc2cc(S(=O)(=O)N(C)Cc3ccco3)ccc21,1.45%
18,CCOP1(=O)C=C(C(C)(C)C)OC1c1ccc(F)cc1 (stereo unspecified),0.37%
19,C=CCSc1nc2c(c(=O)[nH]c(=O)n2C)n1Cc1ccccc1,0.69%
20,CC/C(=N\NC(=O)c1ccccc1Cl)c1ccc(Br)s1,0.56%
21,COc1cccc(C(=O)Nc2cc3c(cc2Br)OCCCO3)c1,-1.23%

row,Structure (SMILES),activation
1,CCCCCCn1cc(C(=O)O)c(=O)c2cc(F)c(N3CCCCC3)cc21,1%
2,OCCN(Cc1ccccc1)Cc1ccc(Cl)cc1,0.58%
3,O=C(CCCN1CCc2[nH]c3ccc(F)cc3c2C1)c1ccc(F)cc1,23% (active)
4,Fc1ccc(NC(=S)N2CCc3[nH]c4ccccc4c3C2)cc1,4.06%
5,O=C(c1ccc(Cl)cc1)c1ccc(OCC(O)CN2CCCCC2)cc1 (stereo unspecified),4.01%
6,COc1ccc(C2C(C#N)=C(N)N(c3ncn[nH]3)C3=C2C(=O)CCC3)cc1 (stereo unspecified),1.11%
7,CC(=O)Nc1ccccc1Sc1ccc2c3c(cccc13)C(=O)N(c1ccc(C)cc1)C2=O,0.04%
8,CCNC(=O)COc1cc(C)c(Br)c(C)c1,2%
9,Cc1cc2c(=O)n(CC(=O)NCC(=O)Nc3ccc(C(C)C)cc3)cnc2s1,0.52%
10,O=C(NNC(=O)c1ccccc1[N+](=O)[O-])Nc1ccccc1C(F)(F)F,0.06%
11,O=C(/C=C(O)/C=C/c1ccc(O)cc1)/C=C/c1ccc(O)cc1,76.2% (active)
12,CCc1ccc(NC(=O)Cn2nnc(C(=O)NCc3ccc(OC)cc3)c2N)cc1,0.71%
13,COc1ccc(Cc2nnc(SCC(=O)N(c3ccccc3)C(C)C)n(N)c2=O)cc1,-1.17%
14,CCCCC(=O)NNC(=S)NC(=O)C(c1ccccc1)c1ccccc1,73.7% (active)
15,Cc1cc(OCc2ccc(C(=O)Nc3ccc(C(=O)O)cc3)o2)ccc1Cl,2.11%
16,S=c1nccc(-c2cc(Cl)sc2Cl)[nH]1,0.23%
17,COc1cc(OC)cc(C(=O)N[C@H](C(=O)OCC(=O)NC(C)c2ccccc2)C(C)C)c1 (stereo partly specified),68.5% (active)
18,CCOC(=O)C1(C)NC(c2ccco2)C2C(=O)N(c3ccccc3)C(=O)C21 (stereo unspecified),3.3%
19,Cc1ccc(N(C(=O)c2snc(C(N)=O)c2N)C(C(=O)NCC2CCCO2)c2c[nH]c3ccccc23)cc1 (stereo unspecified),2.4%
